Source: PubChem (National Center for Advancing Translational Sciences (NCATS))
Many of the other results were omitted from the sample, so hits are more common in it than they were.
PKM2 inhibitor – PKM2 (human) enzyme inhibition; purified PKM2, ATP generation, Kinase-Glo luminescence; Potency, µM (series often up to 57.5 µM), most hits filed as inhibitors; hit rate 0.058% among 260,000; AID 1634; active means well fitted inhibition curve with a large enough effect; further: nearly all actives have a fitted effect of over 60% in size
Target sequence (P14618 whole entry, looked up): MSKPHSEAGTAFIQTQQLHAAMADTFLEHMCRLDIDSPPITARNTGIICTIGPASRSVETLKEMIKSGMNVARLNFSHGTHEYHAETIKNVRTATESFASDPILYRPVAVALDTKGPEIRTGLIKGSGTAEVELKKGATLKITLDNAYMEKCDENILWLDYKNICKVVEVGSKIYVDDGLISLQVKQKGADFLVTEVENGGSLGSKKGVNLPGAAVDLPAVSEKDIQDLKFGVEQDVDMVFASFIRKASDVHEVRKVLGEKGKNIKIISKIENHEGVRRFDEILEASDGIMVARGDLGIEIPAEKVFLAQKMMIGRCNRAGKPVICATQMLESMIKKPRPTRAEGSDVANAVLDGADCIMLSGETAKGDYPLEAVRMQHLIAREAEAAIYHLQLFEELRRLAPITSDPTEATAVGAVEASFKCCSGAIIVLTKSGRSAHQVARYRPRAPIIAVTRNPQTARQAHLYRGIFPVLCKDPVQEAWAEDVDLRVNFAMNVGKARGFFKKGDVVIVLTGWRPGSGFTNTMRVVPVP
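Coupled luciferase luminescence (Kinase-Glo) detects ATP generated from 0.1 mM ADP and 0.5 mM PEP in imidazole buffer pH 7.2 with KCl, MgCl2; 1 h at room temperature. Enzyme at intermediate activity; normalized to uninhibited and no-enzyme controls.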
A number is an active result; . = inactive.

SMILES | PKM2 inhibitor
O=C(O)c1cc(NC(=O)c2cccc(C(=O)Nc3cc(C(=O)O)cc(C(=O)O)c3)c2)cc(C(=O)O)c1 | 13µM
COc1cccc(NC(=O)CN(C)C(C)C(=O)Nc2ccc(S(=O)(=O)N3CCCC3)cc2)c1 (stereo not given) | .
CCN(CC)c1ccc2cc(S(=O)(=O)c3ccc(C)cc3)c(=O)oc2c1 | .
COc1ccc(/C(N)=N/OC(=O)c2ccco2)cc1 | 18µM
CCCc1[nH]nc2c1C(c1ccc(OC)c(CSC3=NCCS3)c1)C(C#N)=C(N)O2 (stereo not given) | .
CC(=O)Nc1ccc(-n2nnnc2SCC(=O)Nc2cccc(NC(=O)c3ccco3)c2)cc1 | .
COc1cccc(/C=N/Nc2nccnc2Cl)c1O | 14µM
CCOC(=O)C(CO)(NC(C)=O)C(=O)OCC | .
COc1ccc(C2=CC(=O)C=CC2=O)cc1 | 18µM
Cc1nc(SCC(=O)NC(=O)NC(C)C)nc(C)c1C | .
O=C(c1ccc2c3n(nc2c1)-c1ccccc1CO3)N1CCOCC1 | 14µM
COc1ccc(-c2ccc(SC)nn2)cc1 | 10µM
Cc1ccc(CCNS(=O)(=O)c2cc3c(cc2C)NC(=O)CO3)cc1 | .
O=C(OCn1nnc2ccccc2c1=O)C1CCN(S(=O)(=O)c2cccs2)CC1 | .
Cc1cc(C)cc(NS(=O)(=O)c2ccc3oc(=O)ccc3c2)c1 | .
Oc1ccc(/C=N/N2CCN(C3c4ccccc4-c4ccccc43)CC2)cc1O | .
O=[N+]([O-])c1ccc(Sc2nnnn2-c2ccccc2)nc1 | .
CCOC(=O)CSc1nc2c(sc3ccc([N+](=O)[O-])cc32)c(=O)n1Cc1ccco1 | .
COc1cccc(Cn2nc(C(=O)O)c3ccccc3c2=O)c1 | .
Brc1ccc(-c2nc(-c3ccccn3)no2)o1 | 18µM
Cc1ccc(C)c2[nH]c(=O)c(CN(CCN3CCCC3)C(=O)Nc3cccc(Cl)c3)cc12 | .
COc1ccc(-c2csc(NC(=O)c3cccs3)c2C(=O)O)cc1OC | 22µM
CCOc1cc(/C=N/O)cc(Cl)c1OC | .
CC1(C)NC(=O)N(CC(=O)Nc2cc(S(=O)(=O)N3CCOCC3)ccc2N2CCOCC2)C1=O | .
COc1cc([N+](=O)[O-])ccc1NC(=O)COC(=O)c1ccc(NC(N)=O)cc1 | .
SMILES | PKM2 inhibitor
O=C(COC(=O)c1ccc(NS(=O)(=O)c2ccc3c(c2)OCCO3)cc1)NC1CC1 | .
COc1ccc(S(=O)(=O)N2CCN=C2SCc2cccnc2)cc1 | .
O=C(Nc1cccc(O)c1)c1cccc(S(=O)(=O)Nc2cccc(O)c2)c1 | .
O=C1c2ccccc2C(=O)N1Cc1ccc2c(c1)OCO2 | .
CCCCN=C1NN=C(c2ccc(C)c(C)c2)CS1 | .
CNc1nc(-c2ccccc2)[n+](-c2ccc(C)cc2)s1 | 10µM
COc1cccc2cc(C(=O)Nc3cc(Cl)ccc3N3CCOCC3)c(=O)oc12 | .
CCOc1ccc(NC(c2ccccn2)c2oc(CO)cc(=O)c2O)cc1 (stereo not given) | .
O=C(CSC1=NCCS1)Nc1cccc(F)c1 | .
Cc1ccc(N2NC(=O)/C(=C\c3cc4c(cc3[N+](=O)[O-])OCO4)C2=O)cc1C | .
O=C(N/N=C/c1ccc(F)cc1)c1cc(-c2ccco2)nc2ccccc12 | .
CNS(=O)(=O)c1ccc2c(c1)oc(=O)c1cc(S(=O)(=O)NC)ccc12 | .
CC(C)c1ccc2oc3nc(N)c(C(=O)O)cc3c(=O)c2c1 | 14µM
CCCCNC(=O)CSc1nc2cc3c(cc2c(=O)n1Cc1ccco1)OCO3 | .
Cn1nccc1C(=O)N1CCN(c2ncccn2)CC1 | .
CNC(=O)c1cc2ncc(C(F)(F)F)cc2s1 | .
CC(=O)N1CCN(c2ccc(NC(=O)c3cccc(C)c3)cc2)CC1 | .
CC1=NN(c2ccc([N+](=O)[O-])cc2)C(=O)/C1=C\N(C)C | 16µM
O=C(Nc1ccc(N2CCCCC2)cc1)c1ccccn1 | 16µM
O=C(Nc1ccc2oc(-c3ccccc3F)nc2c1)c1ccc2c(c1)OCCO2 | .
O=C(CN1CCN(c2ccc(O)cc2)CC1)Nc1ccc2c(c1)OCCO2 | .
COc1ccc(-c2cc3c(nn2)-c2ccccc2C3=O)cc1 | 16µM
Cc1ccn(S(=O)(=O)c2ccc3oc(=O)ccc3c2)n1 | .
O=[N+]([O-])c1ccc(NCCCNS(=O)(=O)c2ccccc2)c(Cl)c1 | .
CCC1CCCCN1S(=O)(=O)c1ccc2[nH]c(=O)ccc2c1 (stereo not given) | .
SMILES | PKM2 inhibitor
CC(C)(C)C(=O)Nc1ccc(-c2csnn2)cc1 | .
Cc1c(C(=O)Nc2cccc(N(C)S(C)(=O)=O)c2)cccc1[N+](=O)[O-] | .
O=S(=O)(NCc1cccnc1)c1cccn1-c1ncc(C(F)(F)F)cc1Cl | .
COc1ccc(-c2nn(-c3ccccc3)cc2/C=N/NS(=O)(=O)c2ccccc2)cc1 | .
COc1cccc(CC2(CO)CCCN(C(=O)c3cc[n+]([O-])cc3)C2)c1 (stereo not given) | .
O=C(COc1ccc(Cl)cc1Cl)NCC(=O)N/N=C/c1c[nH]c2ccccc12 | .
O=C(CSc1nnnn1C1CCCCC1)Nc1ccccc1N1CCOCC1 | .
